Peg3 prom inh: inhibitors of Peg3 promoter; HeLa PEG-Prom luciferase reporter, luminescence, overnight; inhibition, % at 20 µM; 1.7% of 360,000 active; AID 588405;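 active = inhibition of at least 50% at 20 µM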
CF NFkB block: inhibitors of cystic fibrosis induced NF-kB | KKLEB NF-kB-GFP reporter, PAF-induced, GFP fluorescence overnight | inhibition, % at 5 µM | 0.86% of 360,000 active;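 active = at least 50% inhibition at 5 µM, scaled per plate between neutral and stimulator controls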;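 also: PAF is a Pseudomonas aeruginosa culture filtrate used as stimulus; plate controls were PAF-stimulated DMSO wells for no effect and unstimulated DMSO wells for full effect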
ABHD5-PLIN5 inh: inhibitors of human ABHD5-perilipin-5 interaction. inhibition, % at 4 µM. Split G. princeps luciferase complementation, luminescence, 4 h. Q00G26+Q8WTS1. 0.78% of 360,000 active;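 active = inhibition above the mean inhibition across every tested compound plus 3 SD, cut at about 22% in these data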;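 also: 0% = DMSO only wells and the 100% control is not disclosed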
MITF TRPM1 inh: reduces MITF-dependent TRPM1 promoter luciferase signal | inhibition, % at 12.5 µM | 0.83% of 330,000 active | SK-MEL-5 TRPM1 promoter luciferase, 24 h;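 active = mean inhibition across replicates of 60% or more, whatever share of single replicates reaches that level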
KKLEB tox: CF airway cell cytotoxicity counter-screen. KKLEB CF airway cells viability, ATPlite luminescence, overnight; stronger effect = lower value; cells stimulated with P. aeruginosa culture filtrate. 0.36% of 360,000 active. activity change (cytotoxicity), % at 5 µM. AID 602141;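 active = corrected activity change at or below -50% at 5 µM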
HIF-2a inh: inhibitors of HIF-2a; inhibition, % at 18.8 µM; 786-0 RCC cells HIF-2a reporter, luciferase luminescence, overnight; 0.72% of 360,000 active;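 active = inhibition of the luminescence signal of 40% or more relative to plate controls, in a single-dose primary screen at 18.75 µM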
Starred values were filed as active, the others as inactive; u = inconclusive; x = no result shown. Most compounds without a hit are left out; they make up all but 3% or so of the library.

SMILES	Peg3 prom inh	CF NFkB block	ABHD5-PLIN5 inh	MITF TRPM1 inh	KKLEB tox	HIF-2a inh
CN(C)CCCN(C(=O)C1COc2ccccc2O1)c1nc2ccc(F)cc2s1 (stereo unspecified)	-42.2	-3.4	3.0	-6.7	-1.8	-33.8
Cc1cc(F)ccc1NC(=O)c1cc(S(=O)(=O)N2CCc3ccccc32)cn1C	29.6	-3.3	-12.2	x	5.7	6.5
Cc1ccc(C(=O)NCCNc2nc3cc(C)c(C)cc3cc2C)cc1	60.8*	11.5	6.3	-15.1	-12.0	22.0
COC(=O)c1cccc2c1-c1ccccc1/C2=N\NC(N)=O	41.8	-106.8	-2.7	17.6	2.3	13.7
CCn1c2ccccc2nc2cc3c(cc21)c(Cl)c(=O)c1ccccc13	62.0*	81.1*	-21.2	x	-38.5	53.5*
O=C(CCCn1c(=S)[nH]c2ccccc2c1=O)N1CCN(c2cccc(Cl)c2)CC1	19.2	8.1	-3.8	3.5	-28.5	10.7
O=C1C(Cl)=C(NS(=O)(=O)c2ccc([N+](=O)[O-])cc2)C(=O)c2ccccc21	13.0	38.0	21.3	u	-0.7	9.1
O=C(NCCOc1ccc(F)cc1)c1ccccc1SCc1ccccc1	60.3*	3.5	2.0	-0.6	2.7	15.9
Cc1ccccc1NC(=O)c1cccc2nc3ccccc3nc12	32.9	-138.5	2.1	65.7*	-1.7	-10.3
Oc1c(CN2CCCCC2)cc(Br)c2cccnc12	39.3	-1.7	6.3	74.5*	-19.5	-7.0
Cc1nc(SCC(=O)N2CCCC2=O)c2c(C)c(C)sc2n1	6.8	-21.6	3.0	x	-11.7	1.6
FC(F)(F)c1cc(CCN2CCNC[C@@H]2CC2CCCCC2)cc(C(F)(F)F)c1	95.5*	19.9	-5.3	64.4*	-22.3	5.2
CCNc1nc(CSc2ccccc2)nc2sc(C)c(C)c12	-12.1	17.4	-0.1	1.1	-3.9	-47.0
COc1ccc(NC(=S)N2CCN(c3ccc4c(c3)C3CCN(C(=O)OCc5ccccc5)C4C3)CC2)c(OC)c1 (stereo unspecified)	-203.9	12.2	16.1	x	-5.8	-163.8
COc1ccc2c(C)cc(SCC(=O)Nc3ccc(Cl)cn3)nc2c1	24.5	51.6*	-2.2	-2.5	-52.5*	20.2
COc1ccc(-c2c[n+]3c(n2-c2ccc(C)cc2)CCCCC3)cc1	6.6	1.7	7.8	50.7	0.6	3.1
Nc1cccc(C(=O)OCC(=O)Nc2cccc3c2C(=O)c2ccccc2C3=O)c1	25.9	-93.3	1.1	17.5	14.7	-20.8
COc1ccc(NC(=O)CN(C)C(=O)Cc2ccc(S(=O)(=O)N3CCOCC3)s2)cc1	-6.8	19.3	-3.5	-0.1	-3.8	10.5
COc1cc2ccccc2ccc1=NO	-29.9	78.6*	-4.0	9.1	-11.7	5.0
C[C@@H]1CN([C@H](C)CO)C(=O)c2c(c3ccccc3n2C)-c2ccccc2CO[C@H]1CN(C)Cc1ccc(Oc2ccccc2)cc1	57.6*	29.7	-0.4	x	-28.6	-34.0
COc1ccc(CNC(=O)CN2C(=O)C3C4C=CC(C4)C3C2=O)cc1 (stereo unspecified)	12.2	15.1	-1.1	93.4*	0.3	-0.2
Cc1nc(C)c(N)c(=O)[nH]1	7.8	-6.2	3.1	6.9	1.3	6.0
CC(=O)N(C)c1ccc(OCC(O)Cn2c(C)nc3ccccc32)cc1 (stereo unspecified)	9.8	-14.7	-0.7	15.6	-7.2	16.1
c1ccc(-c2noc(-c3ccncc3)n2)nc1	-101.7	8.5	0.2	-9.6	1.6	-135.7
O=C1C(Cl)=C(NCc2ccco2)C(=O)c2ccccc21	-49.5	73.5*	-44.9	94.2*	0.5	-7.7
SMILES	Peg3 prom inh	CF NFkB block	ABHD5-PLIN5 inh	MITF TRPM1 inh	KKLEB tox	HIF-2a inh
COC(=O)[C@@]12C[C@@H](CC(=O)NCc3cccc4ccccc34)C(=O)N(CCc3ccc(OC)c(OC)c3)C1=CCC(C)(C)C2	x	x	8.6	x	x	-11.7
CCN1/C(=C/c2ccc3cc(C)ccc3[n+]2CC)Sc2cc(C)ccc21	97.3*	-433.9	14.2	85.1*	-11.0	63.3*
Cc1ccc(OCC(=O)NNc2c3ccccc3nc3ccccc23)cc1	82.7*	-11.9	3.6	0.6	-2.6	-9.8
O=C(CCl)Nc1cn(-c2ccccc2)nc1-c1ccccc1	83.7*	46.3	6.4	73.6*	-70.7*	-64.8
O=C1/C(=C/c2ccncc2)SC(=S)N1C1CCS(=O)(=O)C1 (stereo unspecified)	40.8	64.8*	-16.4	9.2	-9.7	40.7*
COc1ccc(CN2CCC(N(CCc3ccccc3)Cc3ccccc3)CC2)c(OC)c1	62.9*	26.3	0.3	-4.8	-9.1	18.9
Cc1cc(Br)c2c(c1)/C(=C/C(=O)c1cccs1)C(=O)N2	69.1*	33.1	10.1	50.9	-1.0	24.3
O=C(CCc1nnc(-c2ccc(-c3ccccc3)cc2)o1)NCCc1ccccn1	-114.0	-20.1	4.5	18.2	13.5	40.1*
Cc1c(C(=O)NCC2COc3ccccc3O2)oc2ccc(S(=O)(=O)N3CCOCC3)cc12 (stereo unspecified)	72.9*	-3.9	2.6	25.0	-21.4	3.5
COc1cccc(C(O)c2ncc(-c3ccc(Cl)cc3)[nH]2)c1 (stereo unspecified)	-17.7	1.1	1.7	x	-12.0	-31.6
CC(=O)N(C1=C(N2CCOCC2)C(=O)c2ccccc2C1=O)c1ccc(C(=O)O)cc1	12.4	-4.4	6.1	12.6	-0.1	64.5*
COc1cccc(NC(=O)COC(=O)c2c3c(nc4ccccc24)CCC(C)C3)c1 (stereo unspecified)	71.1*	-7.6	0.3	3.4	0.5	-52.3
COc1ccc(/C=N/NC(=O)C2(C)NC(C)(C)Cc3ccccc32)cc1 (stereo unspecified)	2.6	-5.5	-3.9	-10.8	-14.7	6.2
C(=Cc1c[nH]c2ccccc12)c1nccc2ccccc12	-91.5	-249.2	-4.8	-27.2	-55.0*	-52.5
CCOc1cc(/C=C/C(=O)c2ccc3c(c2)OCCO3)ccc1OCC(=O)N(C)C	63.2*	14.9	16.5	x	-16.4	32.0
C[C@]12C(=O)N(c3ccc(C(F)(F)F)cc3)C(=O)N1[C@H]1c3ccccc3OC[C@@H]1[C@H]2c1ccccc1	5.7	60.3*	-6.9	-11.4	-22.1	7.7
O=C(CSc1nnc(NC(=O)c2cccc(F)c2)s1)NCC1CCCO1 (stereo unspecified)	-29.5	25.8	-1.5	-27.9	-12.1	-44.5
CC1(C)Cc2ccccc2C2=NNC(=O)C2=N1	49.9	75.4*	-18.4	95.9*	-0.1	33.7
Cn1nccc1C(=O)N(CCN1CCCCC1)CC1CCCN(C2CCCC2)C1 (stereo unspecified)	-71.3	5.4	0.9	-51.5	-3.5	-103.0

Source: PubChem (several laboratories)
